Compounds with a hit are over-represented: about 4.6% of the library has one in this group of screens.
PfHsp90 yeast 2: inhibits growth of yeast expressing Plasmodium falciparum Hsp90 | S. cerevisiae expressing PfHsp90, BacTiter-Glo ATP, 48 h; yeast lacking PDR1 and PDR3 efflux regulators | inhibition, % at 9.4 µM | actives 0.32% (n = 310,000);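 active means every replicate shows inhibition above about 80%, whatever the replicate mean, limit read from the data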;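 further: 0% = DMSO neutral controls and 100% = 20 µM radicicol positive controls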
tim23-1 inh: tim23-1 yeast growth inhibition. S. cerevisiae tim23-1 growth, BacTiter-Glo luminescence, 24 h. inhibition, % at 20 µM. actives 1.3% (n = 330,000);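 active means growth inhibition of the mutant yeast at or above 50%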;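 further: temperature-sensitive mutant grown at 25 °C; plate controls were DMSO-treated mutant yeast for no effect and medium wells lacking yeast for full effect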
NALP3 yeast inh: inhibitors of NALP3 inflammasome in yeast. Yeast reconstituted NLRP3/ASC/caspase-1, beta-gal luminescence, 24 h. inhibition, % at 10 µM. actives 0.39% (n = 330,000). AID 2825;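 active means inhibition of 50% or more; inactive means inhibition below 50%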;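 further: plate controls were induced DMSO wells for no effect and uninduced yeast grown without galactose for full effect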
TIM10 inh: growth inhibitors of TIM10 yeast strain; S. cerevisiae TIM10 strain growth, BacTiter-Glo luminescence, 24 h; inhibition, % at 10 µM; actives 1.4% (n = 330,000); AID 463195;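 active means inhibition of 40% or more at the single tested concentration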;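 further: wild-type TIM10 isogenic control strain grown at permissive 25 °C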
SKKanGAS inh: blocks kanamycin growth of S. pyogenes SKKanGAS strain. BacTiter-Glo, 6 h. inhibition, % at 7.5 µM. actives 1.3% (n = 300,000). AID 1662;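 active means mean replicate score, as percent of positive control median, at least 50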;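 further: strain carries kanamycin resistance gene driven by streptokinase promoter and grows in 40 µg/ml kanamycin; loss of luminescence reflects streptokinase promoter inhibition or plain growth inhibition; 0% = median of DMSO wells and 100% = positive control at its reference dose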
tim10-1 inh: growth inhibitors of tim10-1 mutant yeast; S. cerevisiae tim10-1 ts strain growth, BacTiter-Glo, 24 h; inhibition, % at 20 µM; actives 2.2% (n = 330,000);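 active means inhibition of at least 40%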;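 further: mutant grown at 25 °C; 0% = DMSO wells with yeast and 100% = wells holding no yeast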
tim10-1 confirm: tim10-1 yeast growth inhibition, confirmed; shares compounds with tim10-1 inh; S. cerevisiae tim10-1 ts strain growth, BacTiter-Glo, 24 h; actives 56% (n = 7,400); inhibition, % at 20 µM; AID 463213;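 active means inhibition of yeast growth at or above a set limit in either of two repeat tests at 20 µM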;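 further: tim10-1 mutant grown at permissive 25 °C to find synthetic lethal compounds; 0% = DMSO yeast wells and 100% = medium wells without yeast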
Starred values were filed as active, the others as inactive; · = no result given.

SMILES | PfHsp90 yeast 2 | tim23-1 inh | NALP3 yeast inh | TIM10 inh | SKKanGAS inh | tim10-1 inh | tim10-1 confirm
Cc1cc(NC(=O)c2ccccc2Oc2ccccc2)no1 | 2.1 | 32.6 | -14.3 | 38.8 | -2.8 | 43.5* | 31.4*
COc1ccc(-n2cnnc2SCC(=O)c2cc(C)n(Cc3cccs3)c2C)cc1 | -19.0 | 20.6 | 6.0 | 25.4 | 12.9 | 44.2* | 23.2
COC(/C(=N/O)c1ccc(Cl)cc1)c1ccccc1 (stereo not drawn) | -27.7 | 46.6 | -20.1 | 25.7 | 10.4 | 46.6* | 31.0*
C=C(C)COc1ccc(C2NC(=O)c3ccccc3O2)cc1OCC (stereo not drawn) | -16.9 | 26.4 | 14.1 | 13.5 | -2.5 | 9.6 | ·
CCN(CC)c1ncnc2c1sc1nc(C)cc(C)c12 | · | 23.6 | 19.6 | 9.2 | 5.1 | 42.5* | 18.9
Cc1ccc(C(=O)OCC(=O)N(C)C2CCS(=O)(=O)C2)cc1S(=O)(=O)N1CCCCC1 (stereo not drawn) | 24.0 | -3.9 | 8.8 | -0.1 | -2.4 | 6.1 | ·
O=C(Oc1ccc(N(C(=O)c2ccncc2)S(=O)(=O)c2ccc(F)cc2)cc1)c1ccncc1 | -15.3 | 18.8 | 0.7 | 29.0 | 2.2 | 26.4 | ·
C=CCn1c(SCC(=O)Nc2cc(C)c(Cl)cc2OC)nnc1-c1ccco1 | -2.8 | 35.8 | 19.4 | 7.6 | · | 30.5 | ·
CC1CC(C)CN(C(=O)C(C)N(C)CC(=O)Nc2ccc(Cl)cc2)C1 (stereo not drawn) | -11.6 | 23.9 | 8.6 | 24.6 | -8.3 | 12.0 | ·
CCOC(=O)C1CCCN(C2CC(=O)N(c3ccc(C(C)C)cc3)C2=O)C1 (stereo not drawn) | 44.3 | 25.2 | 17.7 | 22.8 | -7.9 | 42.0* | 29.9*
CCOc1ccc(S(=O)(=O)N2CCCCC2)cc1NC(=O)Cc1cccc(C(F)(F)F)c1 | -17.4 | 2.3 | 14.0 | 14.8 | · | 9.5 | ·
COc1ccc(C2C(=O)N(CCc3ccccc3)CC(=O)N2C2CCCC2)cc1 (stereo not drawn) | 7.7 | 32.5 | 6.6 | 15.7 | -4.7 | 44.2* | 29.4*
COc1ccc([C@H]2[C@H]3C=CC[C@@H](C)[C@@H]3C(=O)N2Cc2ccccc2)cc1Cl | -17.2 | 38.3 | 12.1 | 30.5 | 21.9 | 42.3* | 30.0
O=C(OCc1ccc([N+](=O)[O-])cc1)C1CC(=O)N(CCc2ccccc2)C1 (stereo not drawn) | · | 27.3 | 2.7 | 18.2 | -5.2 | 43.3* | 17.4
CCOc1cccc(/C=N/NC(=S)Nc2ccccc2[N+](=O)[O-])c1O | -0.3 | 7.6 | 22.6 | -2.6 | 73.2* | 45.9* | 24.0
CCc1c(C)nc(SCC(=O)CC(=O)OC(C)C)c(C#N)c1C | · | 41.6 | 15.4 | 26.8 | 2.5 | 44.1* | 31.1
CCCc1cc(=O)[nH]c(SCC(=O)Nc2sc3c(c2C#N)CCC(C)C3)n1 (stereo not drawn) | · | 21.1 | -2.3 | 13.6 | 15.8 | 46.6* | -8.0
COc1ccc(C(=O)CSc2nnc(CNC(=O)c3ccco3)n2C)cc1 | · | 0.2 | -7.2 | -8.9 | 0.5 | -1.9 | ·
Cc1nc2sc(C(c3ccc(F)cc3)N3CCN(C(=O)c4ccco4)CC3)c(O)n2n1 (stereo not drawn) | 20.5 | 6.7 | 14.5 | 1.4 | 1.8 | 9.4 | ·
CSc1nc2ccc(NS(=O)(=O)c3ccccc3F)cc2s1 | -8.0 | 35.3 | 16.7 | 24.5 | 3.0 | 22.3 | ·
CCCCc1ccc(C2C(C#N)=C(N)SC(N)=C2C#N)s1 | · | 32.9 | 13.7 | 11.5 | · | 50.5* | 34.4*
Cc1cc(C)nc(-n2nc(C)cc2Nc2ccccc2)n1 | -13.2 | 47.6 | 42.6 | 22.3 | 79.0* | 40.7* | 18.9
Cc1ccc(S(=O)(=O)/C=C/c2ccccc2)cc1 | 1.8 | 47.7 | 21.6 | 18.4 | -3.2 | 47.9* | 25.6
CCSc1ccccc1C(=O)N1CCCC1 | · | 1.4 | 6.1 | 11.2 | -10.9 | -0.1 | ·
S=C(NCc1ccccc1)NC1CCSc2ccccc21 (stereo not drawn) | -29.9 | 28.0 | 24.0 | 21.6 | 26.7 | 22.8 | ·
SMILES | PfHsp90 yeast 2 | tim23-1 inh | NALP3 yeast inh | TIM10 inh | SKKanGAS inh | tim10-1 inh | tim10-1 confirm
CC(=O)Nc1ccc(C(=O)OCc2ccc(F)cc2)cc1 | -96.7 | -24.7 | 45.8 | 26.6 | -7.0 | 42.0* | 23.1
CSc1ccc(CN2CCc3c([nH]c4ccccc34)C2)cc1 | 2.8 | 8.9 | 13.3 | 33.5 | 1.1 | 14.8 | ·
CCN(CC)CCNC(=O)c1[nH]c2ccc(OCc3ccccc3)cc2c1C | -7.1 | 18.5 | 18.4 | 14.3 | 11.3 | 28.1 | ·
COc1cccc(/C=C2\Sc3ccc(C(=O)NCc4cccnc4)cc3N(C)C2=O)c1 | -12.7 | 23.7 | 18.5 | 6.9 | 38.1 | -1.2 | ·
CC1=NOC(=O)/C1=C/c1ccc(N(C)C)cc1 | · | 28.3 | 9.9 | -14.0 | -1.4 | 10.0 | ·
CCCCNC(=S)N/N=C/c1cccc(OCC)c1O | -16.7 | -0.8 | 2.0 | -18.2 | -10.7 | -4.0 | ·
COc1ccccc1N1CCN(CC(O)COc2ccc3c(c2)CCC3)CC1 (stereo not drawn) | -7.0 | -48.9 | 29.1 | -8.4 | 0.0 | 11.6 | ·
O=C(Nc1ccc2cn[nH]c2c1)c1c(Cl)cccc1Cl | 14.1 | 7.1 | -0.1 | 16.5 | 10.1 | 16.6 | ·
Cc1ccnc2nc(C(=O)OCC(=O)Nc3ccc4c(c3)OCCO4)nn12 | -7.2 | -6.3 | 13.9 | 8.8 | · | -6.3 | ·
CCOC(=O)c1c2c(n(C)c1COC)C(=O)C(=O)c1ccc(Br)cc1-2 | · | 41.4 | 11.9 | 6.2 | 88.1* | 47.7* | 12.9
Cc1ccc(/C(N)=N/OC(=O)N2CCOCC2)cc1 | 10.0 | 29.0 | 17.7 | 30.5 | 1.3 | 58.4* | 46.1*
C=CCc1ccc(O)c(-c2ccc(O)c(CC=C)c2)c1 | -49.1 | 47.4 | -6.0 | 34.4 | 15.2 | 45.4* | 48.1*
CN(C)c1nc(Nc2ccc(F)cc2)nc(Oc2ccc(F)cc2)n1 | 15.9 | 22.5 | 25.9 | -19.7 | 16.0 | 0.3 | ·
N#C/C(=C/c1ccc(N2CCCCCC2)o1)c1ccc(Cl)cc1 | 104.2* | 48.5 | 34.7 | 38.5 | 33.0 | 46.6* | 28.2
CCOC(=O)c1c(-c2ccc(C)o2)csc1NC(=S)NC(=O)N(C)C | -25.2 | 41.1 | -6.3 | 37.3 | -9.2 | 55.4* | 45.5*
Cc1ccc(CNC(=O)Cc2ccc(Br)cc2)cc1 | -4.1 | -8.1 | 12.9 | -5.7 | 2.3 | -14.9 | ·
CCN(CC)CCCCCC(=O)Nc1ccccc1C(=O)Nc1ccccc1 | -21.0 | 10.3 | 6.9 | 0.3 | -4.7 | 7.0 | ·
Cc1cc(NC(=O)CSc2nc(=O)cc(N)n2-c2ccc(Cl)cc2)no1 | 20.7 | 5.4 | -2.1 | 4.5 | -3.0 | 16.6 | ·
Cc1cccc(C)c1NC(=O)NC1(C(=O)N2CCCCC2)CCCCC1 | 14.5 | -7.8 | 8.8 | -2.1 | -4.8 | -5.5 | ·

High-throughput results (PubChem)
